Rows were chosen to be rich in hits. Some 0.81% of all compounds tested hit in one or more screens of this group.
TRHR PAM = qHTS for Small Molecule Agonists and Allosteric Enhancers of Human TRH Receptor: Primary Screen for Enhancers; enhancement, % at 2 µM; Thyrotropin-releasing hormone receptor (Homo sapiens), P34981; TRHR cells, fluo-8 calcium fluorescence, EC20 TRH enhancement; 360,000 compounds, 0.66% hits; in the data active = enhancement above about 30%; note: 0% is about no effect
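TRHR-expressing cells loaded with fluo-8 calcium dye were read kinetically (ex 480/em 530) during compound addition, then stimulated with an EC20 of TRH (10 nM final). Enhancement of the Gq-mediated intracellular calcium response was scored.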
TRHR ag = qHTS for Small Molecule Agonists and Allosteric Enhancers of Human TRH Receptor: Primary Screen for Agonists. Thyrotropin-releasing hormone receptor (Homo sapiens), P34981. TRHR cells, calcium flux fluo-8, FDSS agonist mode. activation, % at 2 µM. 360,000 compounds, 0.18% hits. AID 493084, 2011; in the data active = activation above about 30%; note: 0% is about no effect
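Steps: seed TRHR cells overnight; add fluo-8 no-wash Ca dye, RT 30 min–1.5 h; record 10 s baseline; pin-transfer compounds; monitor fluorescence 1 cycle/s for the agonist window. Calcium increases flag candidate agonists.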
TRPML1 agonist = qHTS for Agonists of the Human Mucolipin Transient Receptor Potential 1 (TRPML1); Mucolipin-1 (Homo sapiens), Q9GZU1; AID 624414, 2012; TRPML1-expressing cells, Ca2+ dye fluorescence, FDSS; activation, % (no concentration beside the values); 410,000 compounds, 0.12% hits; in the data active = activation above about 50%; note: 0% is about no effect
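Cells: TRPML1-DL, 1X Tet inducer, ~16 h at 37 degrees C/5% CO2. Dye: ABD Ca8 no-wash + quencher, 45-90 min RT. Read: 10 s baseline, compound add, 110 s agonist phase; 54-4 EC80 (4uM final), 110 s antagonist phase.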
TRPML1 inh = qHTS for Inhibitors of the Human Mucolipin Transient Receptor Potential 1 (TRPML1). 390,000 compounds, 0.02% hits. activity change, negative = inhibition, % (test concentration not listed). Mucolipin-1 (Homo sapiens), Q9GZU1. TRPML1-inducible cells, Ca2+ dye fluorescence, FDSS; active compounds read low; inhibition of EC80 agonist-evoked calcium signal; in the data active = activity change below about -50%;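 note: stimulus is agonist 54-4 at its EC80 concentration; % is set by controls: 0 for no effect and ±100 for the full control effect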
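TRPML1-DL cells, Tet-induced overnight (~16 h, 37 °C) at 1,500 cells/well, were loaded with Ca8 no-wash dye plus quencher for 45-90 min at room temperature. Compounds were pinned during FDSS kinetic reading; agonist 54-4 at EC80 (4 uM final) then added.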
TSG101-PTAP inh = qHTS Assay for Iinhibitors of HIV-1 Budding by Blocking the Interaction of PTAP/TSG101; Potency, µM (titrated, usually from 115 µM), for inactives: at the top dose activity change, negative = inhibition, usual class: inhibitors; Fluorescence polarization, FITC-PTAP peptide / Tsg101 binding; 340,000 tested, under 10 active; Tumor susceptibility gene 101 protein (Homo sapiens), Q99816; active = well fitted inhibition curve with a large enough effect in the main read-out, with a control signal flat, not every such curve was filed as active; note: potency is the fitted concentration of half-maximal effect; % of control where 0% means no effect
Target sequence (Q99816 whole entry, looked up): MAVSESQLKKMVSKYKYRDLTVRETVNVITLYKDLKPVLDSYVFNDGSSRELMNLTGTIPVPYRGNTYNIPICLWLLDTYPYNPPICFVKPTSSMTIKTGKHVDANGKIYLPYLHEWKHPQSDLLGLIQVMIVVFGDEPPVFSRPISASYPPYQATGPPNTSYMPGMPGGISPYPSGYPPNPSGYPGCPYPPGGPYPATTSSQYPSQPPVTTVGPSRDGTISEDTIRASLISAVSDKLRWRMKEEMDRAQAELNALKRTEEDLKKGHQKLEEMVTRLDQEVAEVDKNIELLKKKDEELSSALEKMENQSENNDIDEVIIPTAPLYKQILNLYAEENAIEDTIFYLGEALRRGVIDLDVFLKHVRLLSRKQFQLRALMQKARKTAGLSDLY
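Steps: Tsg101 binding domain dispensed (10 uM final), compounds pinned in DMSO, FITC-labeled PTAP-motif peptide added (50 nM final); after 20 min binding at room temperature, polarization measured.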
* hit, by the source's call; ? = inconclusive; . = no result given; ! = not active in a repeat.

SMILES | TRHR PAM | TRHR ag | TRPML1 agonist | TRPML1 inh | TSG101-PTAP inh
C#CCN1C(=O)S/C(=C\c2ccc(-c3ccc(Cl)c(C(=O)O)c3)o2)C1=O | 32* | 1 | . | . | 0%
N#C/C(=C\c1ccc(/C=C(/C#N)c2nn(CCO)c(N)c2C#N)cc1)c1nn(CCO)c(N)c1C#N | 1 | 1 | 0 | -22 | -3%
Cn1c2ccccc2c(=O)c2c(=O)n(C3CCCCC3)c(-c3ccco3)nc21 | 0 | 11 | 11 | 5 | 1%
c1ccc(CNCc2nnc(-c3cc4ccccc4[nH]3)s2)cc1 | 4 | 1 | . | . | .
Nc1cc(-c2ccccc2)c[nH]c1=O | 1 | 1 | . | . | .
COc1ccc(-c2cc3ccc(O)cc3oc2=O)cc1OC | 31* | -1 | 7 | -2 | -5%
S=C(NCCCc1cnc[nH]1)NCCCN(Cc1ccc(Cl)cc1)c1ncc(Br)cn1 | . | . | 1 | . | .
Cc1ccc(Sc2cc(C)nc(-c3ccccn3)n2)cc1 | 32* | 0 | 1 | -7 | -1%
CCN1/C(=C/c2ccc3cc(C)cc(C)c3[n+]2CC)Sc2cc(C)ccc21 | 35* | 21 | 24 | -24 | 10%
CN(C)/C=N/c1nc2nccc(-c3ccccn3)n2n1 | 34* | 0 | -1 | -3 | 0%
CC(=O)N/C(=C/c1ccccc1)c1sc2ccccc2[n+]1CCCCI | . | . | 1 | . | .
O=c1ccc2[n+]([O-])c3ccc(O)cc3oc-2c1 | 0 | 4 | 1 | -3 | -12%
CCOc1ccc(-c2nc(C#N)c(NC3CC3)o2)cc1 | 32* | 0 | 1 | 6 | -3%
COC(=O)c1ccc(NC(=O)c2ccc3nc(C)sc3c2)cc1 | -2 | -1 | 0 | -15 | 0%
Cc1ccccc1CN(C)C(C)C(=O)Nc1ccccc1F (configuration not stated) | 40* | -1 | 2 | -12 | -1%
Cc1cccc(C)c1NC(=O)CN(C)CC(=O)Nc1cc(Cl)ccc1C#N | 34* | 0 | 0 | -7 | -1%
O=C(CC1Nc2ccccc2NC1=O)Nc1cc(Cl)cc(Cl)c1 (configuration not stated) | 7 | 0 | 0 | -2 | -9%
CC(C)(C)n1ncc2c(=O)n(Cc3cc(Cl)ccc3Cl)cnc21 | . | . | 2 | 25 | .
CN1C(=O)Cc2cc(S(=O)(=O)NCCc3ccc(Cl)cc3)ccc21 | 40*! | 1 | 1 | 26 | -10%
O=C(NNC(=O)c1ccc(Br)o1)c1ccc(NS(=O)(=O)c2cccs2)cc1 | . | . | 1 | -9 | 2%
O=C(CCS(=O)(=O)Cc1ccc(Cl)cc1)NCCCN1CCN(c2ccccc2F)CC1 | 33* | -1 | 3 | -9 | -1%
Cc1[nH]c2ccccc2c1C(=O)C(C)Sc1nc2ccccc2c(=O)n1Cc1cccnc1 (configuration not stated) | . | . | -1 | . | .
Cc1cc(C)c(S(=O)(=O)N2CCN(C(=O)C3COc4ccccc4O3)CC2)c(C)c1 (configuration not stated) | 36* | 0 | 1 | -3 | -5%
O=C(O)c1ccc2c(=O)[nH]c(CCl)nc2c1 | 33* | 1 | -1 | -14 | -2%
CCOC(=O)CCC(NC(=O)CCCC(=O)NC(CCC(=O)OCC)C(=O)OCC)C(=O)OCC (configuration not stated) | 1 | 1 | 0 | -11 | 0%
SMILES | TRHR PAM | TRHR ag | TRPML1 agonist | TRPML1 inh | TSG101-PTAP inh
Cc1cc(C)nc(/N=C(\N)Nc2ccc(CC(=O)OC(C)C)cc2)n1 | -8 | 13 | 68* | 12 | -1%
COCCN(CC(=O)Nc1cccc(C)c1C)C(=O)c1ccc2ccccc2n1 | 32* | 0 | 0 | -13 | -3%
O=C(CCCn1nnc2ccccc2c1=O)N[C@H](C(=O)O)c1ccccc1 | -3 | 0 | 0 | -54* | 1%
CCc1nc(=O)c(-c2ccccc2)c(C)n1-c1ccccc1 | 37* | 0 | 2 | -53* | -3%
COc1cc2nc(N3CCCN(C)CC3)nc(NC3CCNCC3)c2cc1OC | . | . | 0 | . | .
O=C(COc1ccccc1C(=O)Nc1ccccc1F)Nc1ccc(Br)cc1 | . | . | 0 | . | .
COc1ccc(Cl)cc1NC(=S)N1CC(C)OC(C)C1 (configuration not stated) | 33* | 0 | 1 | 24 | -8%
O=C(COC(=O)c1cc(=O)[nH]c2ccccc12)c1ccc(Br)cc1 | -4 | -2 | -1 | 5 | 1%
O=C(O)[C@H]1CCCC[C@H]1C(=O)Nc1ccc(Nc2ccccc2)cc1 | 0 | 0 | -1 | 2 | -3%
CC(C)COc1ccc(C(=O)Nc2scc(-c3ccc(Br)cc3)c2C(=O)OC(C)C)cc1 | 31* | 0 | 1 | -2 | .
CC(C)CCOc1ccc(CC(=O)NO)cc1 | . | . | -1 | . | .
Cc1ccc2[nH]c(=O)c(CN(Cc3ccccc3)C(=S)NCCCN(C)C)cc2c1 | 34* | 0 | 0 | 10 | -3%
CC(C(=O)Nc1ccccc1)N1C(=O)c2ccccc2C1=O (configuration not stated) | 32* | 0 | 0 | -11 | 0%
CCN(CC(=O)Nc1cc(C)nn1-c1nc(C)cc(C)n1)Cc1ccccc1 | 33* | -1 | 0 | -17 | -7%
Nc1nc(N)c2c(OCc3ccc(C(F)(F)F)cc3)cccc2n1 | . | . | 10 | . | .
CCOc1ccc2nc(NC3=NC(C)(C)C=C(C)N3)nc(C)c2c1 | 32* | 0 | 2 | 65 | -7%
O=C1c2cc([N+](=O)[O-])ccc2-c2ncccc21 | -7 | 0 | 1 | -57* | -8%
O=CC(=O)c1ccc(F)cc1 | . | . | -1 | . | .
CC(C)(C)C(=O)Cn1nc(Cl)nc1Cl | 32* | 1 | -1 | 17 | -1%
COCCCn1c(=S)[nH]c2c(sc3ccccc32)c1=O | 32* | 0 | 0 | -9 | -2%
O=c1[nH]c(N2CCN(c3ccccc3)CC2)nc2c1CCC2 | -3 | 0 | 3 | 8 | -4%
O=C1CCN2C=Nc3cccc4ccc1c2c34 | 5 | 136* | ? | -5 | ?
CN1C(=CC=C2C=C(I)C(=O)C(I)=C2)C(C)(C)c2ccccc21 | 3 | 9 | 16 | -5 | ?
O=S(=O)(Nc1ccccc1N1CCCC1)c1ccccc1C(F)(F)F | . | . | 0 | -8 | .
